{
  "source": "the antibiotic and cytotoxicity screens of Wong et al. (2023)",
  "note": "About 3,300 (8.5%) of roughly 39,000 compounds were called active. For the sample, actives were picked, then their nearest neighbours and some compounds at random.",
  "data": [
    {"tested_on": "HepG2", "assay": "cytotoxicity call (relative viability < 0.9)", "conditions": "10 µM", "values": [
      {"smiles": "CNC[C@@H]1OCCCC[C@@H](C)Oc2ccc(NC(=O)c3ccncc3)cc2C(=O)N([C@@H](C)CO)C[C@H]1C", "cytotoxicity call": "inactive"},
      {"smiles": "N#C[C@H](N)c1ccc(Cl)cc1", "cytotoxicity call": "inactive"},
      {"smiles": "COc1ccccc1C#Cc1ccc2c(c1)O[C@H](CN(C)Cc1cccnc1)[C@@H](C)CN([C@@H](C)CO)S2(=O)=O", "cytotoxicity call": "inactive"},
      {"smiles": "C[C@@H]1CN([C@@H](C)CO)C(=O)c2cc(NC(=O)Nc3ccc(F)cc3)ccc2O[C@@H](C)CCCCO[C@H]1CN(C)CC1CC1", "cytotoxicity call": "inactive"},
      {"smiles": "C[C@H]1CCCCO[C@@H](CN(C)Cc2ccncc2)[C@@H](C)CN([C@@H](C)CO)C(=O)c2cc(NC(=O)Nc3ccc(F)cc3)ccc2O1", "cytotoxicity call": "inactive"},
      {"smiles": "C[C@@H]1CCCCO[C@@H](CN(C)Cc2ccc(Cl)c(Cl)c2)[C@H](C)CN([C@H](C)CO)C(=O)c2cc(NC(=O)Cc3ccccc3)ccc2O1", "cytotoxicity call": "inactive"},
      {"smiles": "O=C(C[C@@H]1C=C[C@@H](NC(=O)C2CCC2)[C@H](CO)O1)NCCCN1CCOCC1", "cytotoxicity call": "inactive"},
      {"smiles": "CN(C)CCCNC(=O)C[C@H]1CC[C@H]2[C@@H](COC[C@@H](O)CN2S(=O)(=O)c2ccccc2)O1", "cytotoxicity call": "inactive"},
      {"smiles": "CNC[C@@H]1Oc2ccc(NC(=O)CCN3CCOCC3)cc2CC(=O)N([C@@H](C)CO)C[C@H]1C", "cytotoxicity call": "inactive"},
      {"smiles": "COc1cccc(C#Cc2ccc([C@@H]3[C@@H](CO)N4C(=O)CN(S(=O)(=O)c5ccccc5C)C[C@H]34)cc2)c1", "cytotoxicity call": "inactive"},
      {"smiles": "COc1ccc(S(=O)(=O)Nc2ccc3c(c2)C(=O)N([C@@H](C)CO)C[C@H](C)[C@H](CN(C)S(=O)(=O)c2ccc(Cl)cc2)OCCCC[C@@H](C)O3)cc1", "cytotoxicity call": "active"},
      {"smiles": "O=C(C[C@@H]1CC[C@@H]2[C@H](COC[C@H](O)CN2S(=O)(=O)c2ccc(Oc3ccccc3)cc2)O1)NC1CCC1", "cytotoxicity call": "inactive"},
      {"smiles": "C[C@H](CO)N1C[C@H](C)[C@H](CN(C)Cc2ccc(-c3ccccc3)cc2)Oc2ccc(NC(=O)Nc3ccccc3)cc2CC1=O", "cytotoxicity call": "active"},
      {"smiles": "Oc1c(I)cc(Cl)c2cccnc12", "cytotoxicity call": "active"},
      {"smiles": "COC1=C(OC)C(=O)C(CCCCCCCCCCO)=C(C)C1=O", "cytotoxicity call": "active"},
      {"smiles": "Nn1c([C@@H](O)c2ccccc2)n[nH]c1=S", "cytotoxicity call": "inactive"},
      {"smiles": "NNC(=O)CCCCCCC(=O)NO", "cytotoxicity call": "inactive"},
      {"smiles": "C[C@@H]1CN([C@H](C)CO)C(=O)c2cc(Br)cnc2O[C@H]1CN(C)C(=O)Nc1ccc2c(c1)OCO2", "cytotoxicity call": "inactive"},
      {"smiles": "C[C@@H]1CN([C@H](C)CO)C(=O)c2cc(NC(=O)Cc3ccccc3)ccc2O[C@@H]1CN(C)Cc1ccc(-c2ccccc2)cc1", "cytotoxicity call": "inactive"},
      {"smiles": "N#CCOc1cccc2ccccc12", "cytotoxicity call": "inactive"},
      {"smiles": "C[C@H]1CN([C@@H](C)CO)C(=O)Cc2cc(NC(=O)CCN3CCOCC3)ccc2O[C@H]1CN(C)Cc1ccc2c(c1)OCO2", "cytotoxicity call": "inactive"},
      {"smiles": "C[C@@H]1CCCCO[C@@H](CN(C)S(=O)(=O)c2cccs2)[C@H](C)CN([C@@H](C)CO)C(=O)c2cc(NC(=O)Cc3ccccc3)ccc2O1", "cytotoxicity call": "inactive"},
      {"smiles": "C[N+]1(C)C[C@@H](O)C[C@H]1C(=O)O", "cytotoxicity call": "inactive"},
      {"smiles": "C[C@@H]1CN([C@H](C)CO)C(=O)c2cc(NC(=O)Nc3ccc(C(F)(F)F)cc3)ccc2O[C@H]1CN(C)Cc1ccc(Oc2ccccc2)cc1", "cytotoxicity call": "inactive"},
      {"smiles": "C[C@@H]1CCCCO[C@@H](CN(C)C(=O)CCC(F)(F)F)[C@@H](C)CN([C@@H](C)CO)C(=O)c2cc(NS(=O)(=O)c3ccc(Cl)cc3)ccc2O1", "cytotoxicity call": "inactive"},
      {"smiles": "C[C@@H]1CN([C@@H](C)CO)C(=O)c2cccc(NC(=O)c3nc4ccccc4s3)c2O[C@H]1CN(C)Cc1ccc(-c2ccccc2)cc1", "cytotoxicity call": "inactive"},
      {"smiles": "CCOC(=O)c1cn[nH]c1", "cytotoxicity call": "inactive"},
      {"smiles": "Cc1noc(C)c1NC(=O)N(C)C[C@@H]1Oc2cc(Br)ccc2S(=O)(=O)N([C@H](C)CO)C[C@@H]1C", "cytotoxicity call": "inactive"},
      {"smiles": "Cc1noc(C)c1NC(=O)Nc1ccc2c(c1)CC(=O)N([C@@H](C)CO)C[C@H](C)[C@H](CN(C)C(=O)Nc1cccc3ccccc13)O2", "cytotoxicity call": "inactive"},
      {"smiles": "C[C@H]1CN([C@@H](C)CO)C(=O)CCCn2cc(nn2)CO[C@@H]1CN(C)C(=O)c1ccc(N2CCN(C)CC2)cc1", "cytotoxicity call": "active"},
      {"smiles": "C[C@H]1CCCCO[C@@H](CN(C)C(=O)Cc2ccccc2)[C@@H](C)CN([C@@H](C)CO)C(=O)c2cc(NS(=O)(=O)c3ccc(F)cc3)ccc2O1", "cytotoxicity call": "active"},
      {"smiles": "C[C@@H]1CCCCO[C@H](CN(C)C(=O)Nc2ccc(F)cc2)[C@H](C)CN([C@H](C)CO)C(=O)c2cc(NS(=O)(=O)c3cccs3)ccc2O1", "cytotoxicity call": "inactive"},
      {"smiles": "COc1cc2c(cc1OC)-c1onc(-c3ccc(OCCO[Si](C(C)C)(C(C)C)C(C)C)cc3)c1CCCN(C[C@@H](C)O)CC2", "cytotoxicity call": "inactive"},
      {"smiles": "COc1ccc(S(=O)(=O)Nc2ccc3c(c2)C(=O)N([C@@H](C)CO)C[C@H](C)[C@@H](CN(C)S(=O)(=O)c2ccccc2)O3)cc1", "cytotoxicity call": "inactive"},
      {"smiles": "O=C(C[C@@H]1CC=CCCC(=O)OC[C@H](Cc2c[nH]c3ccccc23)NC1=O)N[C@@H](CO)Cc1ccccc1", "cytotoxicity call": "inactive"},
      {"smiles": "C[C@@H]1CN([C@@H](C)CO)C(=O)c2cc(NC(=O)Nc3ccc(F)cc3)ccc2O[C@@H]1CN(C)C(=O)Nc1ccc(C(F)(F)F)cc1", "cytotoxicity call": "inactive"},
      {"smiles": "C[C@@H]1CCCCO[C@H](CN(C)C)[C@H](C)CN([C@H](C)CO)C(=O)c2cc(NC(=O)Nc3cccc4ccccc34)ccc2O1", "cytotoxicity call": "inactive"},
      {"smiles": "C[C@H](O)C#Cc1ccc2c(c1)O[C@H](CN(C)C(=O)Cc1ccccn1)[C@@H](C)CN([C@H](C)CO)S2(=O)=O", "cytotoxicity call": "inactive"},
      {"smiles": "Cc1ccc(S(=O)(=O)Nc2ccc3c(c2)CC(=O)N([C@@H](C)CO)C[C@H](C)[C@H](CN(C)Cc2ccc(Cl)c(Cl)c2)O3)cc1", "cytotoxicity call": "active"},
      {"smiles": "COc1ccc(NC(=O)N(C)C[C@@H]2Oc3ncc(C#CC(C)C)cc3C(=O)N([C@@H](C)CO)C[C@@H]2C)cc1", "cytotoxicity call": "inactive"},
      {"smiles": "C[C@H]1CN([C@@H](C)CO)C(=O)c2cc(NC(=O)CCCCCC(=O)Nc3ccccc3N)ccc2O[C@H]1CN(C)Cc1ccc(-c2ccccc2)cc1", "cytotoxicity call": "inactive"},
      {"smiles": "C[C@@H]1CN([C@H](C)CO)C(=O)c2cc(NC(=O)Cc3ccccc3)ccc2O[C@H]1CN(C)S(=O)(=O)c1ccccc1", "cytotoxicity call": "inactive"},
      {"smiles": "C[C@@H]1CN([C@H](C)CO)C(=O)c2cc(NS(=O)(=O)c3ccc(F)cc3)ccc2O[C@@H]1CN(C)Cc1ccc(Cl)c(Cl)c1", "cytotoxicity call": "inactive"},
      {"smiles": "Cl.Cl.OCCOCCN1CCN(C(c2ccccc2)c2ccc(Cl)cc2)CC1", "note": "(stereo not given)", "cytotoxicity call": "inactive"}
    ]}
  ]
}
